Inconclusive results are not listed. Where a call stands in place of a potency, no number is given. Values without a mark were called inactive. Activity calls are given as the source filed them. The call rests on the fitted dose curve; in most records, active means well fitted inhibition curve with a large enough effect; inconclusive means small, poorly fitted or top-dose-only effect; inactive means no such curve, though single readings can be large or run the other way. Where a SMILES comes first, the peptide text is derived from it. [ ]: non-standard residue; d: D form. ξ: configuration not given here. ξLac(3-iPr) = CC(C)CC(O)C(=O)O; NMeV = CN[CH](C(=O)O)C(C)C; βAla = NCCC(=O)O
Experiments:
[1] = tested on: Zika virus NS2B-NS3 protease (unlinked complex); test: Primary screen GU Rhodamine qHTS for Zika virus inhibitors: Unlinked NS2B-NS3 protease assay (AID 1347159); further: nearly all actives have a fitted effect of over 60% in size
Method in brief: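 Percent inhibition came from the 15-min rise in Rhodamine110 fluorescence (1.5 microM substrate, ~15% conversion), normalized to no-inhibitor and no-enzyme wells and Hill-fitted. Unlinked protease, 25 nM, pH 8.0 Tris buffer; compounds up to 114 microM, 15-min preincubation.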

[2] = tested on: Zika virus NS2B-NS3 protease (linked construct); test: Primary screen NINDS Rhodamine qHTS for Zika virus inhibitors (AID 1347160); further: nearly all actives have a fitted effect of over 55% in size
Method in brief: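 Rhodamine110-peptide cleavage (1.5 µM substrate) by 25 nM linked NS2B-NS3 enzyme at pH 8.0 (Tris, Tween 20), after 15 min RT preincubation with compounds; 15-min fluorescence change normalized to controls and Hill-fitted.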

Row | SMILES | Potency [1] | Potency [2] | activity change, negative = inhibition [1] | activity change, negative = inhibition [2]
1 | NCc1ccc(Nc2ncc(F)c(Nc3ccccc3)n2)cc1 | inactive | inactive | – | –
2 | O=C(O)c1cn(C2CC2)c2cc(N3C[C@@H]4C[C@H]3CN4)c(F)cc2c1=O | inactive | inactive | – | –
3 | NC(=O)c1cccc(-c2cc(OC(=O)NC3CCCCC3)ccc2O)c1 | inactive | inactive | – | –
4 | C=C[C@@](C)(O)CC/C=C(\C)C(=O)O[C@@H]1[C@@H]2O[C@]2(C)[C@H]2[C@H](O[C@@H]3O[C@H](CO)[C@@H](O)[C@H](O)[C@H]3O)OC=C[C@@]12O | inactive | inactive | – | –
5 | CCCCNc1ncc2c(-c3ccc(CN4CCN(C)CC4)cc3)cn(C3CCC(O)CC3)c2n1 (centres undefined) | inactive | inactive | – | –
6 | C=C[C@]1(C)C[C@H](O)[C@@H]2[C@H](OC(=O)[C@@H]2C)C1/C(C)=C/O[C@@H]1O[C@H](CO)[C@@H](O)[C@H](O)[C@H]1O (some centres undefined) | inactive | inactive | – | –
7 | CC1=C(C)C(=O)OC(C(C)C2CCC3C4CC=C5CC(OC6OC(COC7OC(CO)C(O)C(O)C7O)C(O)C(O)C6O)CC(O)C5(C)C4CCC23C)C1 (centres undefined) | inactive | inactive | – | –
8 | COCC1OC(OC(C)(C)C2CCC3(C)C=C(C4CCC5C4(C)CC(O)C4OC(C(C)(C)OC6OC(CO)C(O)C(O)C6NC(C)=O)CCC45C)CCC3O2)C(NC(C)=O)C(O)C1O (centres undefined) | inactive | inactive | – | –
9 | Cn1c(=O)n(-c2ccc(C(C)(C)C#N)cc2)c2c3cc(C#Cc4cccnc4)ccc3ncc21 | inactive | inactive | – | –
10 | CC(=O)O[C@@H]1[C@@H](OC(=O)/C=C/c2ccccc2)[C@@H](OC(C)=O)[C@H](O[C@H]2[C@@H]3C=CO[C@@H](O[C@@H]4O[C@H](CO)[C@@H](O)[C@H](O)[C@H]4O)[C@@H]3[C@@]3(CO)O[C@@H]23)O[C@H]1C | inactive | inactive | – | –
11 | O=C(Nc1ccccc1-c1cn2c(CN3CCNCC3)csc2n1)c1ccc2ccccc2n1 | inactive | inactive | – | –
12 | CC(=O)OC1C[C@]2(C)C(O)CC(C)=C[C@H](OC(=O)c3ccc(O)cc3)C2[C@]1(O)C(C)C (some centres undefined) | inactive | inactive | – | –
13 | COc1ccc(-c2cnc(-c3cccc4c3-c3ccccc3C4=O)o2)cc1 | inactive | inactive | – | –
14 | CC1OC2OC(=O)C3(C)CC4=C(CO)C5=C(CC(=O)C4(C)C(C1=O)C23)C(C)(C)OC(=O)C5 (centres undefined) | inactive | inactive | – | –
15 | COc1cc2nc(N3CCC(N4CCCCC4)CC3)nc(NC3CCCCCC3)c2cc1OC | inactive | inactive | – | –
16 | CC(=O)OC[C@]12[C@H](OC(C)=O)C(=O)[C@@H]3[C@@H](OC(C)=O)[C@@]14O[C@@]3(C)COC(=O)c1cccnc1[C@@H](C)[C@H](C)C(=O)O[C@@H]([C@H](O)[C@@H]2OC(C)=O)[C@]4(C)O | inactive | inactive | – | –
17 | COC(=O)c1cc(OC)c(O[C@@H]2O[C@@H](C)[C@H](O)[C@@H](O)[C@H]2O)c(OC)c1 | inactive | inactive | – | –
18 | CC#CC(=O)N1CCC[C@H]1c1nc(-c2ccc(C(=O)Nc3ccccn3)cc2)c2c(N)nccn12 | inactive | inactive | – | –
19 | CCC(C)C(=O)OC1CC(O)C23C4OCC5(C(O)CC2C1(C)C(O)O4)C3C(=O)C(O)C1(C)C(O)(c2ccoc2)CC2OC251 (centres undefined) | inactive | inactive | – | –
20 | CO/N=C(/C(=O)N[C@@H]1C(=O)N2C(C(=O)O)=C(Cn3ccc(=N)n3CCO)CS[C@H]12)c1csc(N)n1 | inactive | inactive | – | –
21 | Cc1cc(C)c(Nc2ccnc(Nc3ccc(C#N)cc3)n2)c(C)c1 | inactive | inactive | – | –

Row | SMILES | Potency [1] | Potency [2] | activity change, negative = inhibition [1] | activity change, negative = inhibition [2]
22 | O=C(OC1C=C(CO)C2C(OC3OC(CO)C(O)C(O)C3O)OC=CC12)c1ccc(O)cc1 (centres undefined) | inactive | inactive | – | –
23 | C[C@@H]1CC[C@]2(C(=O)OC3OC(CO)C(O)C(O)C3O)CC[C@]3(C)C(=CCC4[C@@]5(C)CC[C@H](O)[C@](C)(C(=O)O)C5CC[C@]43C)C2[C@]1(C)O (some centres undefined) | inactive | inactive | – | –
24 | CC(C)CC1NC(=O)C2CC3(O)c4ccccc4NC3N2C1=O (centres undefined) | inactive | inactive | – | –
25 | O=C(CCCCN1CCOCC1)Nc1ccc(-c2cccnc2)cc1 | inactive | inactive | – | –
26 | O=C(NCC(O)CO)c1ccncc1Nc1ccc(I)cc1F (centres undefined) | inactive | inactive | – | –
27 | C[C@@H]1O[C@@H](OC[C@H]2O[C@@H](Oc3cc(O)cc4c3C(=O)C(O)(Cc3ccc(O)cc3)O4)[C@H](O)[C@@H](O)[C@@H]2O)[C@H](O)[C@H](O)[C@H]1O (some centres undefined) | inactive | inactive | – | –
28 | Cc1[nH]nc(C(F)(F)F)c1Cc1sc2c(c1C(=O)N1C[C@](C)(O)CO1)c(=O)n(C)c(=O)n2C(C)C | inactive | inactive | – | –
29 | C/C(=C\CC[C@@H](C)[C@H]1CC(O)[C@@]2(C)C3CC[C@H]4C(C)(C)[C@@H](OC5OCC(O)C(O)C5OC5OC(CO)C(O)C(O)C5O)CC[C@@]45C[C@@]35CC(O)[C@]12C)C(=O)O (some centres undefined) | inactive | inactive | – | –
30 | O=C(Nc1ccc(-c2ccncc2)cc1)N[C@H](CO)c1ccccc1 | inactive | inactive | – | –
31 | COc1ccccc1NC(=O)OCC1CCN(C(=O)OC(C)(C)C)CC1 | inactive | inactive | – | –
32 | COC(=O)c1cc(OC)cc(OC)c1C(=O)c1c(OC)cc2c(c1O)C1CCCC(C)(O2)O1 (centres undefined) | inactive | inactive | – | –
33 | CN(c1ccccc1CNc1nc(Nc2ccc3c(c2)CC(=O)N3)ncc1C(F)(F)F)S(C)(=O)=O | inactive | inactive | – | –
34 | COc1cc(Nc2nc3c(s2)CCCC3c2ccc(F)cc2)ccc1-n1cnc(C)c1 (centres undefined) | inactive | inactive | – | –
35 | CC(Oc1ccc2[nH]nc(/C=C/c3cnn(CCO)c3)c2c1)c1c(Cl)cncc1Cl (centres undefined) | inactive | inactive | – | –
36 | CNC(=O)c1ccccc1Nc1nc(Nc2ccc3c(c2OC)CCCC(N2CCN(CCO)CC2)C3)ncc1Cl (centres undefined) | inactive | inactive | – | –
37 | C=C(C)C1CCC2(C(=O)O[C@@H]3O[C@H](CO[C@@H]4O[C@H](CO)[C@@H](O)[C@H](O)[C@H]4O)[C@@H](O)[C@H](O[C@@H]4O[C@@H](C)[C@H](O)[C@@H](O)[C@H]4O)[C@H]3O)CCC3(C(=O)O)C(CCC4C5(C)CCC(O)C(C)(C)C5CCC43C)C12 (some centres undefined) | inactive | inactive | – | –
38 | CC1OC(OC2CCC3(C)C(CCC4(C)C3CC=C3C5CC(C)(C)CCC5(C(=O)OC5OC(CO)C(O)C(O)C5O)CCC34C(=O)O)C2(C)C)C(O)C(O)C1O (centres undefined) | inactive | inactive | – | –
39 | C[C@H](NC(c1cccc2[nH]c(=O)c(=O)[nH]c12)P(=O)(O)O)c1ccc(Br)cc1 (some centres undefined) | inactive | inactive | – | –
40 | CC(=O)OC[C@@]12C(=O)C[C@@H](C)[C@]3(C[C@@H](c4ccoc4)O[C@H]3OC(C)=O)[C@H]1CCC[C@]21CO1 | inactive | inactive | – | –
41 | COC1CC(O[C@H]2CC[C@@]3(C)C(=CC[C@]4(O)C3[C@H](OC(C)=O)[C@@H](OC(=O)c3ccccc3)[C@]3(C)[C@@H](C(C)=O)CC[C@@]34O)C2)OC(C)C1OC1CC(OC)C(OC2CC(OC)C(OC3OC(C)C(OC4OC(CO)C(O)C(O)C4O)C(OC)C3O)C(C)O2)C(C)O1 (some centres undefined) | – | – | 25.7% [at 19.1 µM] | -1.64% [at 10.7 µM]
42 | CCCCNc1ncc2c(-c3ccc(F)cc3)nn(CC3CCC(N)CC3)c2n1 (centres undefined) | inactive | inactive | – | –

Row | SMILES | Potency [1] | Potency [2] | activity change, negative = inhibition [1] | activity change, negative = inhibition [2]
43 | CC(=O)OC1C(O)C2C(C)C3=CC(=O)OC3(O)CC2C2(C)CCCC(C)(CO)C12 (centres undefined) | inactive | inactive | – | –
44 | CC1COC(Nc2ccc3ncnc(Nc4ccc(OCc5nccs5)c(Cl)c4)c3c2)=N1 (centres undefined) | inactive | inactive | – | –
45 | COc1cc(OC)cc(C(=O)Nc2ccc(Cl)c(-c3nc4ccc(N(C)C)cc4[nH]3)c2)c1 | inactive | inactive | – | –
46 | O=C1C=CC2OC(c3ccccc3)C(O)C2O1 (centres undefined) | inactive | inactive | – | –
47 | CNC(=O)c1ccccc1Nc1cc(Nc2ccc(N3CCOCC3)cc2OC)ncc1C(F)(F)F | inactive | inactive | – | –
48 | CC[C@@](C)(Nc1ccnc(-c2c[nH]c3ncccc23)n1)C(=O)NCC(F)(F)F | inactive | inactive | – | –
49 | CCNCc1nc2c(N)nc3ccccc3c2n1CC(C)(C)O | inactive | inactive | – | –
50 | COc1ccc([C@@]2(O)c3c(ccc(CC=C(C)C)c3O)NC(=O)[C@@H]2OC)cc1 | inactive | inactive | – | –
51 | CC1CCC2C(C)(C)[C@@H](O)CC[C@]2(C)C12Cc1c(O)cc3c(c1O2)CN(C(CCC(=O)O)C(=O)O)C3=O (some centres undefined) | inactive | inactive | – | –
52 | COc1ccc(C2(O)CCC(N3CC[C@@H](NC(=O)CNC(=O)c4cccc(C(F)(F)F)c4)C3)CC2)cn1 (some centres undefined) | inactive | inactive | – | –
53 | O=C(O)c1cccc(S(=O)(=O)N2CCc3ccccc3C2)c1 | inactive | inactive | – | –
54 | CCOc1cc(C(=O)N2CCC(N3CCN(C)CC3)CC2)ccc1Nc1ncc2c(n1)N(C1CCCC1)c1ccccc1C(=O)N2C | inactive | inactive | – | –
55 | NC(=O)Nc1cc(-c2cccc(F)c2)sc1C(=O)NC1CCCNC1 (centres undefined) | inactive | inactive | – | –
56 | CC(C)CC1OC(=O)C2CCCN2C(=O)CCNC(=O)C(Cc2ccccc2)NC(=O)C(C(C)C)N(C)C(=O)C(C(C)C)N(C)C1=O (centres undefined) (cyclo([ξLac(3-iPr)][NMeV][NMeV]F[βAla]P); configuration not given here) | inactive | inactive | – | –
57 | COC(=O)C1=CO[C@@H](O)C2C(CO)=CCC12 (some centres undefined) | inactive | inactive | – | –
58 | C/C=C1\[C@H](O[C@@H]2O[C@H](CO)[C@@H](O)[C@H](O)[C@H]2O)OC=C(C(=O)OC)[C@H]1CC(=O)O | inactive | inactive | – | –
59 | COC(=O)CCc1cc2ccoc2c(OC)c1O[C@@H]1O[C@H](CO)[C@@H](O)[C@H](O)[C@H]1O | inactive | inactive | – | –
60 | C[C@@H]1CCC2C(C)(C)[C@H](O)CC[C@]2(C)[C@@]12Cc1c(O)cc3c(c1O2)CNC3=O (some centres undefined) | inactive | inactive | – | –
61 | COc1cc2ncnc(Nc3ccc(F)c(Cl)c3)c2cc1NC(=O)/C=C/CN1CCCCC1 | inactive | inactive | – | –
62 | CC1CC[C@]2(C(=O)O)CC[C@]3(C(=O)O)C(=CCC4[C@@]5(C)CC[C@H](O[C@@H]6O[C@H](CO)[C@@H](O)[C@H](O)[C@H]6O)C(C)(C)C5CC[C@]43C)C2C1C (some centres undefined) | inactive | inactive | – | –

From PubChem BioAssay (NCATS)
